Potency and outcome data for 27 molecules are collected here from PubChem BioAssay (Tox21).

Test [1] is described as follows: qHTS assay for identifying genotoxic compounds that show differential cytotoxicity against isogenic chicken DT40 cell lines with known DNA damage response pathways - wild type cell line (AID 743012). Also: nearly all actives have a fitted effect of over 60% in size. Also: potency is read from the fitted curve at half-maximal effect. Summed up:
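Viability of DNA repair-proficient chicken DT40 cells was assessed by CellTiter-Glo luminescence following 40 h compound exposure at 37 C/5% CO2.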
Background: Quantitative high-throughput screening tests each substance at several concentrations.

Test [2] can be described thus: qHTS assay for identifying genotoxic compounds that show differential cytotoxicity against isogenic chicken DT40 cell lines with known DNA damage response pathways - Rev3 mutant cell line (AID 743014). Also: nearly all actives have a fitted effect of over 55% in size. Also: potency is read from the fitted curve at half-maximal effect.
Test [3] in a line: qHTS assay for identifying genotoxic compounds that show differential cytotoxicity against isogenic chicken DT40 cell lines with known DNA damage response pathways - Rad54/Ku70 mutant cell line (AID 743015). Also: nearly all actives have a fitted effect of over 60% in size. Also: potency is read from the fitted curve at half-maximal effect.
The nature of test [4]: qHTS assay to identify small molecule antagonists of the androgen receptor (AR) signaling pathway - cell viability counter screen (AID 743033; also: nearly all actives have a fitted effect of over 45% in size; also: potency is read from the fitted curve at half-maximal effect).
The nature of test [5]: qHTS assay to identify small molecule antagonists of the androgen receptor (AR) signaling pathway using the MDA cell line - cell viability counter screen (AID 743041; also: nearly all actives have a fitted effect of over 45% in size; also: potency is read from the fitted curve at half-maximal effect). In a few lines:
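Cytotoxicity counter screen: MDA-kb2 AR-luc cells, compound + R1881, 16 h, 37C, 0% CO2; CellTiter-Fluor added at 15.5 h, fluorescence read after 30 min.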

Test [6] addresses Androgen receptor (Homo sapiens) (UniProt P10275). Briefly: qHTS assay to identify small molecule antagonists of the androgen receptor (AR) signaling pathway using the MDA cell line (AID 743042; also: nearly all actives have a fitted effect of over 55% in size; also: potency is read from the fitted curve at half-maximal effect). In a few lines:
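MDA-kb2 breast carcinoma cells carrying MMTV-luciferase (AR/GR responsive) were co-treated with compounds and the agonist R1881 for 16 h at 37C. Inhibition read as ONE-Glo luminescence; CellTiter-Fluor fluorescence measured in parallel for cytotoxicity.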

Test [7] has the same target. Briefly: qHTS assay to identify small molecule agonists of the androgen receptor (AR) signaling pathway using the MDA cell line (AID 743040; also: nearly all actives have a fitted effect of over 20% in size). In a few lines: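 Luciferase read-out, ONE-Glo, 30 min RT. Cells: MDA-kb2 AR-luc, MMTV promoter with AR and GR response elements. Compound exposure 16 h, 37C, 0% CO2, after 5 h pre-incubation. qHTS agonist mode.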
The target is the same in test [8]. The test is described as follows: qHTS assay to identify small molecule antagonists of the androgen receptor (AR) signaling pathway (AID 743035; active = well fitted inhibition curve with a large enough effect in the signal ratio in the repeat runs, not every such curve was filed as active; the % refers to the signal ratio; also: potency is read from the fitted curve at half-maximal effect). In a few lines:
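Reporter HEK293 cells were exposed to compounds and R1881 overnight (16 h, 37C); beta-lactamase activity was then quantified by FRET fluorescence.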

Test [9] shares this target. Briefly: qHTS assay to identify small molecule agonists of the androgen receptor (AR) signaling pathway (AID 743036; active = well fitted activation curve with a large enough effect in the signal ratio in the repeat runs, with a control signal flat, not every such curve was filed as active; the % refers to the signal ratio). In a few lines: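 Agonist activity was scored by beta-lactamase reporter fluorescence in stably transfected HEK293 cells exposed to compounds for 16 h at 37C and 5% CO2. Substrate loading took 2 h at room temperature.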

Values joined by “and” are separate entries in the source; they are usually repeats but may differ in a detail not shown here. Identical values can stand only once. Results filed as inconclusive are left out. Some structures have more than one record in an assay (separate samples or runs), and their calls can disagree. Active and inactive are the calls of the source. Unless noted, calls follow the shape of the dose curve; as a rule, active = well fitted curve in the direction sought with a large enough effect in the repeat runs; inconclusive = weak or mixed curves; inactive = no such curve, though single readings can be large; an effect the other way counts as inactive or inconclusive.

Androgen receptor (Homo sapiens), sequence (P10275 whole entry, looked up): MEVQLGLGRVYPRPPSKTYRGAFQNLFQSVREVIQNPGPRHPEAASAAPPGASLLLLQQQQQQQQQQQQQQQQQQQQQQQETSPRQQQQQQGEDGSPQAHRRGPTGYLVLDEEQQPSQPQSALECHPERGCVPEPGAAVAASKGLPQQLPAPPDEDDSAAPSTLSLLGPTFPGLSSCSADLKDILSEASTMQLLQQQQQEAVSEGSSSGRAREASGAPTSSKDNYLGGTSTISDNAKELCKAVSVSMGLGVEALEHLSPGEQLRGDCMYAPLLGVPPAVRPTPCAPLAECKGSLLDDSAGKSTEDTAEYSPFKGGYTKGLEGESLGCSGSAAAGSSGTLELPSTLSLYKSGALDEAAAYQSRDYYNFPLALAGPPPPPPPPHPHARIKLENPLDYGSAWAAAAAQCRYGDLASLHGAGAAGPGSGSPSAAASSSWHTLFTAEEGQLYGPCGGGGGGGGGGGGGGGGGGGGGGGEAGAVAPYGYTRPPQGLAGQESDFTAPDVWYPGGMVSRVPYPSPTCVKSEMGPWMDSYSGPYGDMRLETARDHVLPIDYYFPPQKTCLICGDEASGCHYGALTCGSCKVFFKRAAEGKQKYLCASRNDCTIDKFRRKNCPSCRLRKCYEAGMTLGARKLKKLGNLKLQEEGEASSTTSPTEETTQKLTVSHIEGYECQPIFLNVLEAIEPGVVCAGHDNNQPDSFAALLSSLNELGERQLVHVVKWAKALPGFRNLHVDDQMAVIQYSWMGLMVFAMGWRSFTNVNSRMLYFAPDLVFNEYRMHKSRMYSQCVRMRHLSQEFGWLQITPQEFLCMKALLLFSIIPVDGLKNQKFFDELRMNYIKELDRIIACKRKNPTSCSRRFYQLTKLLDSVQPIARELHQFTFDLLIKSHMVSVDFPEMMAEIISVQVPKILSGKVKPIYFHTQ

`Nc1nc2ccccc2[nH]1`: the Potency result in test [1], in test [2], in test [3], in test [4] and in [5] was “inactive” each time.
With `CCN(CC)CCOc1ccc(/C(=C(\Cl)c2ccccc2)c2ccccc2)cc1`, the Potency in test [1] was 1.19 µM (active) and 140 nM (active); in [2], 422 nM (active) and 24.8 nM (active); in test [3], 1.68 µM (active) and 44.2 nM (active); in [4], 15.8 µM (active). In addition, the Potency entry in test [5] and in test [6] was “inactive” in each case.
As to `Cc1cc(OCCOCC[N+](C)(C)Cc2ccccc2)ccc1C(C)(C)CC(C)(C)C`, the Potency in [1] was 841 nM (active) and 1.21 µM (active); in test [2], 1.19 µM (active) and 682 nM (active); in test [4], 16.9 µM (active) and 15.4 µM (active); in [5] it was 24.2 µM (active); in [6], 18.8 µM (active) and 12.1 µM (active). Further, the molecule was classed as inactive in test [7].
As for `CC(C)(C)NCC(O)c1cc(O)cc(O)c1` (stereo unspecified), the Potency result in test [1], in [4] and in [5] was “inactive” each time.
Consider `CC(=O)N[C@@H](CS)C(=O)O`, for which the Potency result in test [1], in [2], in test [3], in [4] and in test [5] was “inactive” throughout.
Regarding `CC(C)(C)c1ccc(O)c(C(C)(C)C)c1`, the Potency in [1] was 27.3 µM (active); in test [2] it was 27.2 µM (active) and 24.3 µM (active); in test [3] it was 30.5 µM (active) and 27.3 µM (active). The Potency result in test [5] was “inactive”.
For `CNCCC(Oc1ccc(C(F)(F)F)cc1)c1ccccc1` (stereo unspecified), the Potency is 5.31 µM (active) and 9.56 µM (active) in test [1]; 6.68 µM (active) and 6.03 µM (active) in test [2]; 6.68 µM (active) and 8.52 µM (active) in test [3]; 48.4 µM (active) in test [4]; 27.8 µM (active) and 53.8 µM (active) in test [5].
As for `O=C1OC2(c3ccc(O)cc3Oc3cc(O)ccc32)c2ccccc21`, the Potency entry in test [1], in test [2] and in test [4] was “inactive” in each case.
Consider `CC(C)CCOCc1ccccc1`, for which the Potency result in test [1], in [2], in test [4], in test [8], in test [9] and in test [5] was “inactive” each time. Further, the Potency entry in test [6] was “inactive”. The molecule was called inactive in test [7].
`COC(=O)[C@H]1[C@H]2C[C@@H]3c4[nH]c5cc(OC)ccc5c4CCN3C[C@H]2C[C@@H](OC(=O)c2cc(OC)c(OC)c(OC)c2)[C@@H]1OC`: the Potency is 13.3 µM (active) and 17.7 µM (active) in test [1]; 18.8 µM (active) and 25 µM (active) in test [2]; 18.8 µM (active) and 24.3 µM (active) and 22.3 µM (active) in test [3]; “inactive and 21.8 µM (active)” in test [4]. For the same molecule, the Potency entry in test [5] is “inactive”.
As to `CCc1cc(C(C)(C)C)c(O)c(C(C)(C)C)c1`, in test [2], the Potency entry is “inactive and 15.4 µM (active)”. Moreover, the Potency result in test [4] and in test [5] was “inactive” throughout.
Regarding `CCn1cc(C(=O)O)c(=O)c2cc(F)c(N3CCNC(C)C3)c(F)c21` (stereo unspecified), the Potency in [1] is 26.6 µM (active). For the same molecule, the Potency result in test [2], in test [3], in test [4] and in test [5] was “inactive” throughout.
Take `O=C(Nc1ccccc1SSc1ccccc1NC(=O)c1ccccc1)c1ccccc1`: the Potency is 2.45 µM (active) and 1.37 µM (active) in test [1]; 1.38 µM (active) and 1.72 µM (active) in test [2]; 11 µM (active) and 19.5 µM (active) in test [4].
Regarding `C=C(C)C(=O)O`, the Potency result in [1], in test [2], in test [4] and in test [5] was “inactive” throughout.
Take `CCCCCC(=O)O[C@]1(C(C)=O)CC[C@H]2[C@@H]3CCC4=CC(=O)CC[C@]4(C)[C@H]3CC[C@@]21C`: the Potency in [1] was 3.76 µM (active) and 3.83 µM (active); in test [2] it was 3.76 µM (active) and 2.15 µM (active); in [3] it was 7.5 µM (active) and 5.41 µM (active); in [4] it was “inactive and 24.4 µM (active)”. For the same molecule, the Potency result in [5] was “inactive”.
As for `O=C1NCC2(CCN(CCc3ccccc3)CC2)O1`, the Potency entry in test [4] and in test [5] was “inactive” each time.
For the molecule `CNC1(C)C2CCC(C2)C1(C)C` (stereo unspecified), the Potency result in test [1], in test [2], in test [4] and in [5] was “inactive” each time.
As to `O=c1n(CC2CO2)c(=O)n(CC2CO2)c(=O)n1CC1CO1` (stereo unspecified), the Potency in test [1] was 376 nM (active) and 193 nM (active); in test [2], 53.1 nM (active) and 38.6 nM (active); in test [3] it was 944 nM (active) and 217 nM (active). Besides, the Potency entry in test [4] and in test [5] was “inactive” throughout.
`CCC(CO)(CO)COCC(CC)(CO)CO`: the Potency result in test [1], in test [3], in [4] and in [5] was “inactive” in each case.
As to `Cc1ccc(-c2cc(C(F)(F)F)nn2-c2ccc(S(N)(=O)=O)cc2)cc1`, the Potency in [1] is 23.7 µM (active) and 27.3 µM (active); in [2], 21.1 µM (active) and 54.3 µM (active) and 24.3 µM (active); in test [4], 34.5 µM (active) and 43.6 µM (active); in [8], 23.9 µM (active); in [6], “inactive and 60.9 µM (active) and 68.6 µM (active)”. Besides, the Potency result in test [9] and in test [5] was “inactive” each time. For the same molecule, in test [7], the outcome was inactive.
On to `OCCN1CCNCC1`, for which, in test [2], the Potency is 31.2 µM (active). For the same molecule, the Potency entry in [4] and in test [5] was “inactive” in each case.
Regarding `CCCCOCCOC(=O)c1ccccc1C(=O)OCCOCCCC`, the Potency was 42.4 µM (active) and 27.3 µM (active) in test [2]; 42.4 µM (active) and 61.1 µM (active) in test [3]; 53.8 µM (active) and inactive in [4]. For the same molecule, the Potency result in test [5] was “inactive”.
For `O=C(O)CCc1ccccc1`, the Potency entry in test [1], in test [2], in test [3], in [4] and in test [5] was “inactive” throughout.
On to `CCN(CC)C(=O)Nc1ccc(OCC(O)CNC(C)(C)C)c(C(C)=O)c1` (stereo unspecified), for which the Potency entry in test [1], in test [2], in [8], in test [9], in [5] and in test [6] was “inactive” each time. In test [7], the result was inactive.
On to `CC[C@]1(O)C[C@@H]2CN(CCc3c([nH]c4ccccc34)[C@@](C(=O)OC)(c3cc4c(cc3OC)N(C)[C@H]3[C@@](O)(C(=O)OC)[C@H](OC(C)=O)[C@]5(CC)C=CCN6CC[C@]43[C@@H]65)C2)C1`, for which the Potency in test [1] is 53.1 nM (active) and 29.8 nM (active); in test [2] it was 53.1 nM (active) and 29.8 nM (active); in test [3], 75 nM (active) and 53.1 nM (active). In addition, in [5], the Potency result is “inactive”.
With `CC1=CC(=O)c2ccccc2C1=O`, the Potency in [1] was 21.1 µM (active) and 13.7 µM (active); in test [2], 23.7 µM (active) and 12.2 µM (active); in test [4], “inactive and 21.9 µM (active)”; in test [6], “inactive and 30.6 µM (active)”. In [8], the Potency entry is “inactive”. Besides, the result in test [7] was inactive.
Take `COc1ccc(COC(C)=O)cc1`: the Potency result in test [1], in test [2], in test [4] and in test [5] was “inactive” each time.
